Results on 109 compounds are retold here after PubChem BioAssay AID589 (National Center for Advancing Translational Sciences (NCATS), 2007).

Out of some 59,000 compounds screened, about 6,200 (11%) were called active. Another 9% or so got no clear call; they are omitted. No stated cut-off is given here; in the data, active means max dye-equivalent concentration above about 10 nM; inconclusive means mostly about 1.1 nM to 9.6 nM; inactive means weaker than that. The entries come from a sample that favours actives as a whole.

A short description of the test: qHTS Assay for Spectroscopic Profiling in 4-MU Spectral Region. To be noted: compound autofluorescence, 340/450 nm, 4-MU equivalents; active compounds read high. Put shortly:
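Compounds in 100 mM Tris, pH 8.0, incubated 15 min at room temperature, then fluorescence read at 340 nm excitation/450 nm emission. Signal converted to 4-MU dye-equivalent concentration using an on-plate six-point 4-MU standard curve.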
In general terms: qHTS replaces the single test concentration by a dilution series.
Consider `CCC(C(=O)N1CCOCC1)n1c(C(=O)OC)cc2occc21` (centres undefined), for which the max dye-equivalent concentration entry is “inactive”.
With `Cc1ccc(S(=O)(=O)c2c(N)n(C)c3nc4ccccc4nc23)cc1`, the max dye-equivalent concentration is 2500 nM (active).
Turning to `Cc1cc(C)nc(NC2=NCC(=O)N2c2ccc(Cl)cc2)n1`, the max dye-equivalent concentration result was “inactive”.
Consider `Cc1cc(C)n(-c2nc(SCC(=O)N3CCCC3)c3c4c(sc3n2)CCCC4)n1`, for which the max dye-equivalent concentration entry was “inactive”.
As to `CCCCN(C)C(=O)C1CCN(Cc2ccccn2)CC1`, the max dye-equivalent concentration result was “inactive”.
As for `Cc1nc2ccccc2c(=O)n1CCCn1ccnc1`, the max dye-equivalent concentration entry is “inactive”.
With `CCN(CC)S(=O)(=O)c1ccc2[nH]cc(C(=O)NCCc3ccccc3)c(=O)c2c1`, the max dye-equivalent concentration entry is “inactive”.
For the compound `c1cncc(-c2nc(N3CCNCC3)c3ccccc3n2)c1`, the max dye-equivalent concentration entry was “inactive”.
Regarding `COc1cc(OC)cc(C(=O)Nc2ccc(-c3nc4ccccc4o3)c(O)c2)c1`, the max dye-equivalent concentration was 330 nM (active).
As for `C=CCn1c(CC(=O)Nc2cccc(OC)c2)nnc1SCC(=O)NC1CCCCC1`, the max dye-equivalent concentration result is “inactive”.
On to `CCOC(=O)CSc1nnc(NC(=O)c2cccc(S(=O)(=O)N3CCCC3)c2)s1`, for which the max dye-equivalent concentration result was “inactive”.
`Cc1nc2cnc(Oc3cccc(Cl)c3)nc2n(C2CC2)c1=O`: the max dye-equivalent concentration entry was “inactive”.
For `O=C(c1csnn1)N1CCC[C@@]2(CCN(Cc3nccs3)C2)C1`, the max dye-equivalent concentration entry is “inactive”.
Turning to `O=C(Nc1ccc(Oc2ccccc2)cc1)c1ccco1`, the max dye-equivalent concentration result is “inactive”.
`CCOC(=O)CSc1nnc(CNC(=O)c2cccs2)n1-c1ccccc1`: the max dye-equivalent concentration entry was “inactive”.
For `O=C(Cn1nnc(-c2ccc3c(c2)OCO3)n1)NCc1ccco1`, the max dye-equivalent concentration result is “inactive”.
In the case of `CC(=O)N1CCC2(CCCN(Cc3ccccc3)C2)CC1`, the max dye-equivalent concentration result was “inactive”.
Turning to `N#Cc1c(N)sc2c1CCN(C(=O)OCc1ccccc1)C2`, the max dye-equivalent concentration entry was “inactive”.
In the case of `N=c1c2c3c(sc2ncn1CCCN1CCOCC1)CCCCC3`, the max dye-equivalent concentration result was “inactive”.
On to `Cc1cc(NC(=O)CCC(=O)N(c2cccc(F)c2)C(C(=O)NC2CCCC2)c2ccncc2)no1` (centres undefined), for which the max dye-equivalent concentration result is “inactive”.
As for `Cc1[nH]c(N)nc(=S)c1CCCNc1ccccc1`, the max dye-equivalent concentration result was “inactive”.
With `COc1ccc(C(=O)NCc2cn3ccccc3n2)cc1`, the max dye-equivalent concentration entry was “inactive”.
For `CCc1ccc(Nc2ncc3c(n2)CC(c2ccco2)CC3=O)cc1` (centres undefined), the max dye-equivalent concentration was 38 nM (active).
For `COC(=O)c1sc(=S)n(-c2ccccc2)c1N`, the max dye-equivalent concentration result was “inactive”.
In the case of `O=C(c1cccnc1NCc1ccccc1)N1CCOCC1`, the max dye-equivalent concentration entry was “inactive”.
Then `Cc1ccc(S(=O)(=O)NCCN2CCOCC2)cc1C`, with “inactive”; and `O=C(CSc1nnc(-c2ccoc2)o1)N1CCOCC1`, with “inactive”.
For `COc1ccc(CNC(=O)c2cc3c(=O)n4ccccc4nc3n(CC3CCCO3)c2=N)cc1` (centres undefined), the max dye-equivalent concentration was 270 nM (active).
Turning to `COc1ccccc1N(CC(=O)N1CCCCC1)S(=O)(=O)c1ccccc1`, the max dye-equivalent concentration result was “inactive”.
Turning to `Cc1cc(=O)n2nc(N3CCCC(C(=O)N4CCN(C)CC4)C3)sc2n1` (centres undefined), the max dye-equivalent concentration result is “inactive”.
On to `Cc1ccc(-n2c(N)c(C(=O)N3CCOCC3)sc2=S)c(C)c1`, for which the max dye-equivalent concentration entry was “inactive”.
Then `COc1ccc(CCn2nnnc2C(c2ccccc2)N2CCN(C)CC2)cc1OC` (centres undefined), with “inactive”; and `COc1ccc(C(=O)Nc2ccc(S(=O)(=O)Nc3onc(C)c3C)cc2)cc1OC`, with “inactive”.
The value for `COc1ccc(CNc2ncncc2-c2ccccc2C)c(OC)c1` was “inactive”; that for `O=C(NCCN=C1NS(=O)(=O)c2ccccc21)c1ccc(S(=O)(=O)N2CCOCC2)cc1` was “inactive”; that for `COc1ccc(-c2csc(N3CCN(Cc4ccc5c(c4)OCO5)CC3)n2)cc1` was “inactive”.
Regarding `O=C(c1cc(C(F)(F)F)cc(C(F)(F)F)c1)N1CCC2(CCCN(c3ccccn3)C2)CC1`, the max dye-equivalent concentration result was “inactive”.
Consider `CCOC(=O)c1cc2occc2n1CC(=O)NC1CCC(C)CC1` (centres undefined), for which the max dye-equivalent concentration entry is “inactive”.
For `O=C1[C@@H]2C(Cc3ccc(O)cc3)NC3(C(=O)Nc4ccc(F)cc43)[C@@H]2C(=O)N1c1ccc(F)cc1` (some centres undefined), the max dye-equivalent concentration result is “inactive”.
As to `COc1ccc(OC)c([C@H](O)CNC(=O)CN)c1`, the max dye-equivalent concentration result is “inactive”.
As to `Cc1ccc2nc(-c3ccc(SCC(=O)Nc4cc(C)on4)nc3)[nH]c2c1`, the max dye-equivalent concentration is 33 nM (active).
Then `Cn1c(=O)n(C)c(=O)n(CC(=O)N2CCCCC2)c1=O`, with “inactive”; and `Cc1ccc(NC(=O)CS(=O)CC(=O)N(c2ccccc2)C(C)C(=O)NC2CCCC2)cc1` (centres undefined), with “inactive”; and `COc1ccc(CCN(C)CCN2C(=O)c3ccccc3C2=O)cc1OC`, with “inactive”.
Regarding `CCOC(=O)c1c(C)[nH]c(C(=O)COc2ccc3c(c2)OCO3)c1C`, the max dye-equivalent concentration entry is “inactive”.
For the compound `Cc1cc(C)n(C(=O)c2ccc(S(=O)(=O)N3CCCC3)cc2)n1`, the max dye-equivalent concentration entry was “inactive”.
As to `Cc1nc2cnc(N3CCN(C)CC3)nc2n(C[C@H]2CCCO2)c1=O`, the max dye-equivalent concentration is 48 nM (active).
Then `N#Cc1nc(-c2ccc(OCc3ccccc3)cc2)oc1NCCCN1CCOCC1`, with “inactive”; and `CCCC[C@H]1C(=O)N(c2ccccc2)N(c2ccc(O)cc2)C1=O`, with “inactive”; and `Cc1ccc(C(=O)N2CCCCCC2)cc1Br`, with “inactive”.
On to `O=C(O)c1ccc(C(=O)c2ccccc2C(=O)O)cc1C(=O)O`, for which the max dye-equivalent concentration result is “inactive”.
With `CC[C@@H]1Cc2cc(O)ccc2C2=C1c1ccc(O)cc1C[C@H]2CC`, the max dye-equivalent concentration is 270 nM (active).
On to `CCNc1ncc2nc(CCc3ccccc3)c(=O)n(-c3ccc(OC)cc3)c2n1`, for which the max dye-equivalent concentration was 12 nM (active).
Take `CCSc1nc2c(c(=O)[nH]1)C(c1cccnc1)C(C(=O)OC(C)C)=C(C)N2` (centres undefined): the max dye-equivalent concentration was 10 nM (active).
Turning to `CC(C)OC(=O)C(C#N)c1nc2ccccc2nc1N1CCN(Cc2ccccc2)CC1` (centres undefined), the max dye-equivalent concentration result is “inactive”.
The value for `CC1CCCCN1CC(=O)NCc1ccc2c(c1)OCO2` (centres undefined) was 51 nM (active); that for `CCc1ccc(CCC(=O)Nc2ccc(S(N)(=O)=O)cc2)o1` was “inactive”; that for `COc1ncnc2c1N=C1CC(C)(C)CC(N)=C1S2` was “inactive”.
With `CN(C)c1nc2n(c(=O)n1)CCO2`, the max dye-equivalent concentration entry is “inactive”.
For the compound `CCOC(=O)c1csc(NC(=O)c2ccc(S(=O)(=O)N3CCCC3)cc2)n1`, the max dye-equivalent concentration entry was “inactive”.
With `Cc1nc(SCC(=O)Nc2cc(C)on2)c2c3c(sc2n1)CCCC3`, the max dye-equivalent concentration result was “inactive”.
As for `CN(c1nc2ccccc2n2c(-c3ccco3)nnc12)S(=O)(=O)c1ccccc1`, the max dye-equivalent concentration was 39 nM (active).
The value for `COc1ccc(-c2nn(-c3ccccc3)cc2C(=O)Nc2nc(CC(C)=O)ns2)cc1` was “inactive”; that for `COC(=O)c1ccccc1NC(=O)Cn1nc(C(F)(F)F)c2c1CCC2` was “inactive”.
Consider `O=C(N1CCOCC1)N(Cc1ccccc1)c1ccccn1`, for which the max dye-equivalent concentration entry was “inactive”.
As to `O=C(Nc1ccc(-c2nnc(-c3ccccc3)o2)cc1)C1CCCO1` (centres undefined), the max dye-equivalent concentration result is “inactive”.
As to `COc1cccc(N2C(=O)CC(N3CCN(S(=O)(=O)c4ccccc4)CC3)C2=O)c1` (centres undefined), the max dye-equivalent concentration result was “inactive”.
As to `CCCn1c(SCC(N)=O)nnc1C(C)C`, the max dye-equivalent concentration entry was “inactive”.
In the case of `C=C(C)c1cccc(C(C)(C)NC(=O)N2CCN(c3ncccn3)CC2)c1`, the max dye-equivalent concentration entry is “inactive”.
With `CCS(=O)(=O)N1CCCC(C(=O)NCc2ccc(C)cc2)C1` (centres undefined), the max dye-equivalent concentration result is “inactive”.
Take `O=C(NCC(F)(F)F)Nc1nnc(C(F)(F)F)s1`: the max dye-equivalent concentration result is “inactive”.
Turning to `O=C(c1csnn1)N1CCC2(CCN(Cc3nccs3)CC2)CC1`, the max dye-equivalent concentration result is “inactive”.
Turning to `Cc1ccc(C(CC(=O)O)Nc2nc(N3CCCCC3)nc(N3CCCCC3)n2)cc1` (centres undefined), the max dye-equivalent concentration result was “inactive”.
In the case of `O=c1cc(CSc2ccc(Cl)cc2)nc(N2CCOCC2)[nH]1`, the max dye-equivalent concentration entry was “inactive”.
On to `COC(C)(C)[C@]12CC(O)(C(C)C)ON1[C@H]1CCCCC1N2O` (some centres undefined), for which the max dye-equivalent concentration result was “inactive”.
`COc1cccc(Cn2c(=O)c(-c3ccccc3)nc3cnc(OC)nc32)c1`: the max dye-equivalent concentration entry is “inactive”.
Turning to `COCCn1c(=O)c(-c2cccs2)nc2cncnc21`, the max dye-equivalent concentration is 74 nM (active).
Then `Cc1ccc(C(C)C)c(OCc2nnc(SCC(=O)Nc3nccs3)n2C)c1`, with “inactive”; and `Cc1ccc2c(c1)C(O)(CC(=O)c1cccnc1)C(=O)N2` (centres undefined), with “inactive”.
With `Cc1cnc(CNc2cc(-c3c(C)noc3C)ncn2)cn1`, the max dye-equivalent concentration was 18 nM (active).
Turning to `CCOC(=O)c1cc2n(c1C)-c1ccccc1C2=O`, the max dye-equivalent concentration result is “inactive”.
For `COc1cccc(CN2C(=O)CCC2(C)C(=O)NC2CCCCCC2)c1` (centres undefined), the max dye-equivalent concentration entry is “inactive”.
As for `Cc1nnc(SCC(=O)NCc2cccs2)[nH]c1=O`, the max dye-equivalent concentration result is “inactive”.
On to `COc1ccccc1N1CCN(C(=O)c2ccc(S(=O)(=O)N3CCCCC3)cc2)CC1`, for which the max dye-equivalent concentration entry was “inactive”.
For `COc1ccc(C2C3=C(CC(C)(C)CC3=O)Oc3ncn4nc(-c5cccnc5)nc4c32)cc1OC` (centres undefined), the max dye-equivalent concentration result was “inactive”.
Turning to `O=C(O)c1cccc(S(=O)(=O)NCCO)c1`, the max dye-equivalent concentration result was “inactive”.
For `CCOC(=O)N1CCC(NC(=O)CCc2cn(C)c3ccccc23)CC1`, the max dye-equivalent concentration is 380 nM (active).
The value for `COc1ccc(CN2C(=O)CN=C2Nc2ccc(C)cc2C)cc1` was “inactive”; that for `CC(C)NS(=O)(=O)c1ccc(CCC(=O)N2CCOCC2)cc1` was “inactive”; that for `COc1ccc(C)cc1NC(=O)c1[nH]c(C)c(C(C)=O)c1C` was “inactive”.
As for `OCc1nc(CO)n(Cc2ccccc2)n1`, the max dye-equivalent concentration result was “inactive”.
For the compound `COc1cccc(NC(=O)CN(C)S(=O)(=O)c2ccc(C)cc2)c1`, the max dye-equivalent concentration entry was “inactive”.
As for `Cc1nc(C)c(C(=O)Nc2ccc(C)c(F)c2)o1`, the max dye-equivalent concentration entry is “inactive”.
As to `Cc1ccc(OCCCC(=O)N2CCOCC2)c(C)c1`, the max dye-equivalent concentration result was “inactive”.
Then `Cc1cccn2c(=O)c3cc(C(=O)NCc4ccccn4)n(C)c3nc12`, with 190 nM (active); and `CCOC(=O)Nc1ccc2c(c1)N(C(=O)CN1CCN3CCCC3C1)c1ccccc1CC2` (centres undefined), with “inactive”; and `O=C(Nc1cccc(OCC(=O)N2CCOCC2)c1)C1CCCCC1`, with “inactive”.
With `CC(Sc1sc(=S)sc1SC(C)C(=O)O)C(=O)O` (centres undefined), the max dye-equivalent concentration result was “inactive”.
Then `CCOc1ccc(-c2cn(S(=O)(=O)c3cccc4nsnc34)nc2N)cc1`, with “inactive”.
Take `O=C1N=C(N2CCOCC2)CS1`: the max dye-equivalent concentration entry was “inactive”.
Take `CCCCc1cc(=O)oc2cc(C)cc(OCc3nn[nH]n3)c12`: the max dye-equivalent concentration is 59 nM (active).
Regarding `CN(C(=O)c1ccccn1)c1nnc(-c2ccccn2)s1`, the max dye-equivalent concentration result is “inactive”.
Turning to `CCn1c(Cc2ccccc2)nnc1SCc1nc2ccccc2c(=O)[nH]1`, the max dye-equivalent concentration entry was “inactive”.
Take `COc1ccccc1NC(=O)C1=C(C)NC2=C(C(=O)CCC2)C1c1ccc(C)o1` (centres undefined): the max dye-equivalent concentration was 16 nM (active).
For `Cc1ccc2nc(NCCCNC(=O)c3cnccn3)c(C#N)cc2c1`, the max dye-equivalent concentration is 160 nM (active).
Consider `COc1ccc(O)c(C(=O)c2cnc3onc(C(C)C)c3c2)c1`, for which the max dye-equivalent concentration result was “inactive”.
As for `COC(=O)COc1ccc2oc(=O)cc(C)c2c1`, the max dye-equivalent concentration was 25 nM (active).
As to `CC(C)NC(=O)N1CC[C@@]2(CCCN(C(=O)c3cccn3C)C2)C1`, the max dye-equivalent concentration entry was “inactive”.
Take `Clc1ccccc1-c1cc(NCCN2CCOCC2)ncn1`: the max dye-equivalent concentration entry was “inactive”.
